Values without a mark were called inactive. Records with an inconclusive call do not appear. A call without a number means that no potency is given here. Activity calls are given as the source filed them. Calls come from the whole dose curve; as a rule, active = well fitted curve in the direction sought with a large enough effect in the repeat runs; inconclusive = weak or mixed curves; inactive = no such curve, though single readings can be large; an effect the other way counts as inactive or inconclusive.
Assays:
[1] = Human pregnane X receptor (PXR) small molecule agonists, qHTS cell viability counter screen (AID 1346977); note: nearly all actives have a fitted effect of over 50% in size
How it was run: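 Viability counter screen: CellTiter-Fluor signal in PXR-Luc HepG2 cells, 24hr compound exposure, 37C, 5% CO2.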

[2] = Caspase-3/7 induction in HepG2 cells by small molecules, qHTS assay (AID 1346978); note: nearly all actives have a fitted effect of over 15% in size
How it was run: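 Wild-type HepG2 cells (2,000/well) were settled 5 h at 37 C, 5% CO2, then exposed to compounds in DMSO for 17 h. Caspase-3/7 activity was read by luminescence 30 min after adding Caspase-Glo 3/7 reagent at room temperature.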

[3] = Caspase-3/7 induction in CHO-K1 cells by small molecules, qHTS cell viability counter screen (AID 1346979); note: nearly all actives have a fitted effect of over 35% in size; note: potency is the fitted concentration of half-maximal effect
How it was run: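 Viability readout by fluorescence (CellTiter-Fluor) on wild-type CHO-K1 cells exposed for 16hr at 37C and 5% CO2 to compounds delivered in DMSO; reagent incubated 1hr before reading.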

[4] = Caspase-3/7 induction in CHO-K1 cells by small molecules, qHTS assay (AID 1346980); note: nearly all actives have a fitted effect of over 15% in size
How it was run: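 Wild-type cells were seeded at 1,500 per well and settled 5 hr at 37 C, 5% CO2, then exposed to DMSO-dissolved compounds for 17 hr. Caspase-Glo 3/7 reagent was added, and luminescence was read after 30min at room temperature.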

[5] = Caspase-3/7 induction in HepG2 cells by small molecules, qHTS cell viability counter screen (AID 1346981); note: series mostly up to about 92 µM; nearly all actives have a fitted effect of over 30% in size
How it was run: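 Fluorescence read-out of live-cell protease activity (CellTiter-Fluor) after 1 hr with reagent. This was measured in the same wells as the caspase-3/7 luminescence, on HepG2 cells exposed to DMSO-dissolved compounds for 16 hr at 37 C.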

[6] = target: Nuclear receptor subfamily 1 group I member 2 (Homo sapiens) (UniProt O75469); assay: Human pregnane X receptor (PXR) small molecule agonists, qHTS assay (AID 1346982); note: nearly all actives have a fitted effect of over 35% in size; note: potency is the fitted concentration of half-maximal effect
Chain of Nuclear receptor subfamily 1 group I member 2 (Homo sapiens) (O75469 whole entry, looked up): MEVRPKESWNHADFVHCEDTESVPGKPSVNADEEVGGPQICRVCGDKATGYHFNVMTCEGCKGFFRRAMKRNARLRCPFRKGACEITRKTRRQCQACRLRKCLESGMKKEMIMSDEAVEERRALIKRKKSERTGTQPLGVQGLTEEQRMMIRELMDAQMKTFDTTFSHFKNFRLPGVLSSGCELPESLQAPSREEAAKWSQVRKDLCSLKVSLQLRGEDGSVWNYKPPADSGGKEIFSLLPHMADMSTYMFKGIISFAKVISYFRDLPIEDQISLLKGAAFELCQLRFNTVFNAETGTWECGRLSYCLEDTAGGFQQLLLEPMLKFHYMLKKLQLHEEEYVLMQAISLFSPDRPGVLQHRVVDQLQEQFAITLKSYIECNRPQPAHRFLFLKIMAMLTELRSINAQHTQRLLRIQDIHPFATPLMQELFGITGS
How it was run: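 HepG2 PXR-Luc reporter line, 5% charcoal-stripped FBS; 5 hr pre-incubation, compound (DMSO) 24 hr at 37 C/5% CO2; ONE-Glo 30 min RT; luminescence read-out.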

For `Cc1cc(N)c2cc(NC(=O)Nc3ccc4nc(C)cc(N)c4c3)ccc2n1`, the Potency [1] was “inactive”, the Potency [2] was “inactive” and the Potency [3] was “inactive”. The Potency [4] was “inactive” and the Potency [5] was “inactive”.
In the case of `CCCCCCCCCOS(=O)(=O)O`, the Potency [1] is reported as “inactive”, the Potency [2] is reported as “inactive” and the Potency [3] is reported as “inactive”. For the same compound, the Potency [4] was “inactive”, the Potency [5] was “inactive” and the Potency [6] was “inactive”.
In the case of `CCC(C)O` (stereo not given), the Potency [1] is reported as “inactive”, the Potency [2] is reported as “inactive” and the Potency [3] is reported as “inactive”. The Potency [4] was “inactive” and the Potency [5] was “inactive”.
For `CC1CCC(=O)C1=O` (stereo not given), the Potency [1] was “inactive”, the Potency [2] was “inactive” and the Potency [3] was “inactive”. The Potency [4] was “inactive”, the Potency [5] was “inactive” and the Potency [6] was “inactive”.
In the case of `CC[N+](C)(CC)CCOC(=O)C(O)(c1ccccc1)C1CCCCC1` (stereo not given), the Potency [1] is reported as “inactive”, the Potency [2] is reported as “inactive” and the Potency [3] is reported as “inactive”. For the same compound, the Potency [4] was “inactive”, the Potency [5] was “inactive” and the Potency [6] was “inactive”.
In the case of `CCOC(=O)C(=O)CCc1ccccc1`, the Potency [1] is reported as “inactive”, the Potency [2] is reported as “inactive” and the Potency [3] is reported as “inactive”. The Potency [4] was “inactive”, the Potency [5] was “inactive” and the Potency [6] was “inactive”.
In the case of `O=[N+]([O-])c1ccc2[nH]ncc2c1`, the Potency [1] is reported as “inactive”, the Potency [2] is reported as “inactive” and the Potency [3] is reported as “inactive”. The Potency [4] was “inactive”, the Potency [5] was “inactive” and the Potency [6] was “inactive”.
For `O=C1CCCCCCCCCCCC(=O)OCCO1`, the Potency [1] was “inactive”, the Potency [2] was “inactive” and the Potency [3] was “inactive”. For the same compound, the Potency [4] was “inactive”, the Potency [5] was “inactive” and the Potency [6] was “inactive”.
In the case of `CCNc1cc(O)ccc1C`, the Potency [1] is reported as “inactive”, the Potency [2] is reported as “inactive” and the Potency [3] is reported as 60.4 µM (active). The Potency [4] was “inactive”, the Potency [5] was “inactive” and the Potency [6] was 48 µM (active).
In the case of `S=C([S-])NCCNC(=S)[S-].[Mn+2]`, the Potency [1] is reported as “inactive”, the Potency [2] is reported as “inactive” and the Potency [3] is reported as “inactive”. For the same compound, the Potency [4] was “inactive”, the Potency [5] was “inactive” and the Potency [6] was 30.6 µM (active).
With `Cc1ccc(C(=O)Oc2ccc(C(O)CNC(C)(C)C)cc2OC(=O)c2ccc(C)cc2)cc1` (stereo not given) the Potency [1] was “inactive”, the Potency [2] was “inactive” and the Potency [3] was 29.8 µM (active).
In the case of `CCCCCCCN`, the Potency [1] is reported as “inactive”, the Potency [2] is reported as “inactive” and the Potency [3] is reported as “inactive”. For the same compound, the Potency [4] was “inactive”, the Potency [5] was “inactive” and the Potency [6] was “inactive”.
For `CCC(C)c1cc(C(C)(C)C)c(O)c(C(C)(C)C)c1` (stereo not given), the Potency [1] was “inactive”, the Potency [2] was “inactive” and the Potency [3] was “inactive”. The Potency [4] was “inactive”, the Potency [5] was “inactive” and the Potency [6] was 47.6 µM (active).
In the case of `C[N+]1(C)CCC(OC(=O)C(O)(c2ccccc2)C2CCCC2)C1` (stereo not given), the Potency [1] is reported as “inactive”, the Potency [2] is reported as “inactive” and the Potency [3] is reported as “inactive”. For the same compound, the Potency [4] was “inactive”, the Potency [5] was “inactive” and the Potency [6] was “inactive”.
For `CC(C)O.CC(C)O.CCOC(=O)/C=C(\C)O.CCOC(=O)/C=C(\C)O.[Ti]`, the Potency [1] was “inactive”, the Potency [2] was “inactive” and the Potency [3] was “inactive”. For the same compound, the Potency [4] was “inactive” and the Potency [5] was “inactive”.
For `CCCCCCCCCCCc1ccccc1`, the Potency [1] was “inactive”, the Potency [2] was “inactive” and the Potency [3] was “inactive”. The Potency [4] was “inactive”, the Potency [5] was “inactive” and the Potency [6] was “inactive”.
`NCC(=O)O` gave an activity change, negative = cytotoxicity [1] of 14.5% [at 19 µM], a caspase activation [2] of -0.745% [at 19 µM] and an activity change, negative = cytotoxicity [3] of 7.68% [at 19 µM]. It also gave a caspase-3/7 activation [4] of -1.83% [at 19 µM] and an activity change, negative = cytotoxicity [5] of 4.32% [at 19 µM].

From PubChem BioAssay (Tox21)
